What was measured:
Assay in all cases: DAPPL (digital affinity profiling via proximity ligation, sequencing); 10 mM Tris-HCl pH 7.5, 50 mM NaCl, 1 mM DTT, 4% glycerol, room temperature, 30 min; GST-TFs on glutathione beads, 16-mer random dsDNA library, 0.1% formaldehyde crosslink after washing; high values mean tight binding
Settings in all cases: protein: recombinant; tags: N-terminal GST; dsDNA, one strand shown
FLI1 = target: T1, FLI1 (Homo sapiens, UniProt Q01543 1-452)
T1 sequence: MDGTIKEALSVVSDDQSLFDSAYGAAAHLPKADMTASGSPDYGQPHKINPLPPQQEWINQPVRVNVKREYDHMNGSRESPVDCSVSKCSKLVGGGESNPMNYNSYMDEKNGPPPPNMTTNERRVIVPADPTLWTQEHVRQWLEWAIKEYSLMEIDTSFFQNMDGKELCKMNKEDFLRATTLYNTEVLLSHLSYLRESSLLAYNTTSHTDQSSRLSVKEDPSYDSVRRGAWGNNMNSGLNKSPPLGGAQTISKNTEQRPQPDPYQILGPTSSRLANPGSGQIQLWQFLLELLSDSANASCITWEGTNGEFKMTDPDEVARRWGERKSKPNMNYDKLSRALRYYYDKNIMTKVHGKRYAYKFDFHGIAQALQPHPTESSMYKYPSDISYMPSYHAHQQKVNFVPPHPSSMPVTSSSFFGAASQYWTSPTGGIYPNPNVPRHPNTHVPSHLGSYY
Summary of the method: (§1)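 Binding signal is each hexamer's read frequency for a factor divided by its frequency in the tag-only sample. The factors were GST-fused human transcription factors from yeast, captured on glutathione beads, DNA-barcoded and pooled with that sample. Pools were incubated with 200 nmole of a random double-stranded 16-mer DNA library in Tris/NaCl/DTT/glycerol buffer at room temperature for 30 min, then washed, crosslinked with 0.1% formaldehyde, proximity-ligated with BsaI/T4 ligase (1 h, 37 °C), PCR-amplified and sequenced on an Illumina NextSeq500.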

ELK1 = target: T2, ELK1 (Homo sapiens, UniProt P19419 1-428)
T2 sequence: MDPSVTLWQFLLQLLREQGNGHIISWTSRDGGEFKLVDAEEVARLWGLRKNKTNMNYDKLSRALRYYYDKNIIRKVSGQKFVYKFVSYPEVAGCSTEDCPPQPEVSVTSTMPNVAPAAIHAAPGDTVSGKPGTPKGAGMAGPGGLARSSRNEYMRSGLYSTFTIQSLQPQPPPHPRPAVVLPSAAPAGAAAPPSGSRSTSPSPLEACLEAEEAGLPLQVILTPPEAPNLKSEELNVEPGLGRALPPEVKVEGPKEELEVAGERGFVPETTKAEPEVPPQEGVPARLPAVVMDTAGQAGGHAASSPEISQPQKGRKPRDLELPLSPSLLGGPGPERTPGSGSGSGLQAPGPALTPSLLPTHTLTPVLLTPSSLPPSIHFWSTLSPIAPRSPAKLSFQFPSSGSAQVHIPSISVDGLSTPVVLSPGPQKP
Summary of the method: as §1

GABPA = target: T3, GABPA (Homo sapiens, UniProt Q06546 1-454)
T3 sequence: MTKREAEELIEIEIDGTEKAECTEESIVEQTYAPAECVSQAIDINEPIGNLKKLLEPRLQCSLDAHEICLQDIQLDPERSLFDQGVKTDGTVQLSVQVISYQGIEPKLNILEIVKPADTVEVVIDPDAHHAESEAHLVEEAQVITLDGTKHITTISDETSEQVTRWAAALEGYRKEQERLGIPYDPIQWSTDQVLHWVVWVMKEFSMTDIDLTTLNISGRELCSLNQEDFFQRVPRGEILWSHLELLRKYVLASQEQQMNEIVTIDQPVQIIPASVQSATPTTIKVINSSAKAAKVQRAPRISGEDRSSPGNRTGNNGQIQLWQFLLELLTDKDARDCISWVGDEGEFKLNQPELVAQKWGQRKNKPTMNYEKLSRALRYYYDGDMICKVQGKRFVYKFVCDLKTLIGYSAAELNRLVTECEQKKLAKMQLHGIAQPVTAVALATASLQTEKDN
Summary of the method: as §1

ERG = target: T4, ERG (Homo sapiens, UniProt P11308 1-479)
T4 sequence: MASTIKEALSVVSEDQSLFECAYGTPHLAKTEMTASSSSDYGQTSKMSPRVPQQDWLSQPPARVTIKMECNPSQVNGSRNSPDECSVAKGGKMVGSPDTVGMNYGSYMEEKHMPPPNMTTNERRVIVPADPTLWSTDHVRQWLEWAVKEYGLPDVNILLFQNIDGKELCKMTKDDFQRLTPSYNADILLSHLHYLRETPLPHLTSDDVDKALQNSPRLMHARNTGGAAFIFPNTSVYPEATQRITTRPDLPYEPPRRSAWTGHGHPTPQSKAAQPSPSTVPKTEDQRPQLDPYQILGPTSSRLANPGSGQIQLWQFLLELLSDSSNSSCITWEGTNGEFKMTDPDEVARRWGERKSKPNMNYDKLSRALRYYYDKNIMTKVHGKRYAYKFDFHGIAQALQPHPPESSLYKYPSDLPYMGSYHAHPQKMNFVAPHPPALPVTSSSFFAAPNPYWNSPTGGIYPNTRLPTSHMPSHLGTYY
Summary of the method: as §1

ELF1 = ELF1 (Homo sapiens, UniProt P32519 1-619)
Summary of the method: as §1

EHF = target: T5, EHF (Homo sapiens, UniProt Q9NZC4 1-300)
T5 sequence: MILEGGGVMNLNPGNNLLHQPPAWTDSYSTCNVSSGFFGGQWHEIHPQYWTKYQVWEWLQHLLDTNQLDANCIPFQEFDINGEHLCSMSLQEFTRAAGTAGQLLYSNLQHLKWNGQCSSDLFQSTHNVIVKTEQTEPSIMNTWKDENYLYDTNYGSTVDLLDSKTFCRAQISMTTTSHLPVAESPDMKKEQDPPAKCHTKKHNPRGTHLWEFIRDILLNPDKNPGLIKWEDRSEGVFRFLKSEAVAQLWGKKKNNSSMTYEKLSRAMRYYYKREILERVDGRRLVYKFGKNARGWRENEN
Summary of the method: as §1

SPI1 = SPI1 (Homo sapiens, UniProt P17947 1-270)
Summary of the method: as §1

SPIB = SPIB (Homo sapiens, UniProt Q01892 1-262)
Summary of the method: as §1

ELK3 = target: T6, ELK3 (Homo sapiens, UniProt P41970 1-407)
T6 sequence: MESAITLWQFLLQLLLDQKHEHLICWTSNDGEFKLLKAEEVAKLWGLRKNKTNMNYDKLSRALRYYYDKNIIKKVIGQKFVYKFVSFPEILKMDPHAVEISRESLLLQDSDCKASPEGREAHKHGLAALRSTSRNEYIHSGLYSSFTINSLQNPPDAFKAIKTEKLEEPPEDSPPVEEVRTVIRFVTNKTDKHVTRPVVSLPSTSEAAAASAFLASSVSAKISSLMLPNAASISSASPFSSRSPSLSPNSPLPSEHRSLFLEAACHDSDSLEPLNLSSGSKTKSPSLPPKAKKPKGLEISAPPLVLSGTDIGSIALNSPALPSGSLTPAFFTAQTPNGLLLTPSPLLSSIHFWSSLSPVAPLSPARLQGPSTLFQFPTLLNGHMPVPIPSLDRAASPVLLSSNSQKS
Summary of the method: as §1

Sequence of ELF1 (P32519 whole entry): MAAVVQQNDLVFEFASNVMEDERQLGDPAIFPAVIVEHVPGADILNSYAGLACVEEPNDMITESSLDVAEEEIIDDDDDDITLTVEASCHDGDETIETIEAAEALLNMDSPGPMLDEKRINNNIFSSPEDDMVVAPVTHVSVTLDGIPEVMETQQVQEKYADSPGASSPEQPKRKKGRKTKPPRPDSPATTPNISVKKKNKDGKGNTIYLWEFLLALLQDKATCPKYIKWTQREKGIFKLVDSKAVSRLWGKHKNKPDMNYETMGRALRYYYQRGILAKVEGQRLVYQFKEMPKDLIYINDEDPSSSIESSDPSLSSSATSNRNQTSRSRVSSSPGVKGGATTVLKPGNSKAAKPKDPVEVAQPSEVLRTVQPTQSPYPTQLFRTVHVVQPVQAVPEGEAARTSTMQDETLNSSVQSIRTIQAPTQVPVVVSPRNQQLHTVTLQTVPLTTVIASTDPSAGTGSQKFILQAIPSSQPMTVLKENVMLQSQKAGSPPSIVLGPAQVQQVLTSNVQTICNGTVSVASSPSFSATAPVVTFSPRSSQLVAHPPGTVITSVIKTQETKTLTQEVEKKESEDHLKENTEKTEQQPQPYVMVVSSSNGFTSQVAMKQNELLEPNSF
Sequence of SPIB (Q01892 whole entry): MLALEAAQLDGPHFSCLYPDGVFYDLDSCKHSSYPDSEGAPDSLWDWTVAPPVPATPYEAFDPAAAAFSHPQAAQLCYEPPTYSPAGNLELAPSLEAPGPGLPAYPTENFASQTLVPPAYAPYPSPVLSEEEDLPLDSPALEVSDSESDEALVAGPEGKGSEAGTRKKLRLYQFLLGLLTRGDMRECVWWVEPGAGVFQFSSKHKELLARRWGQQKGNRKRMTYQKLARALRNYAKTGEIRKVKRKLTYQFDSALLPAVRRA

Sequence	binding signal (FLI1)	binding signal (ELK1)	binding signal (GABPA)	binding signal (ERG)	binding signal (ELF1)	binding signal (EHF)	binding signal (SPI1)	binding signal (SPIB)	binding signal (ELK3)
TCTATT	1.33 fold enrichment (6-mer frequency, TF over GST control)	1.3 fold enrichment (6-mer frequency, TF over GST control)	1.18 fold enrichment (6-mer frequency, TF over GST control)	1.25 fold enrichment (6-mer frequency, TF over GST control)	1.29 fold enrichment (6-mer frequency, TF over GST control)	1.28 fold enrichment (6-mer frequency, TF over GST control)	1.28 fold enrichment (6-mer frequency, TF over GST control)	1.28 fold enrichment (6-mer frequency, TF over GST control)	1.18 fold enrichment (6-mer frequency, TF over GST control)
TTTCGG	1.08 fold enrichment (6-mer frequency, TF over GST control)	1.14 fold enrichment (6-mer frequency, TF over GST control)	1.14 fold enrichment (6-mer frequency, TF over GST control)	1.26 fold enrichment (6-mer frequency, TF over GST control)	1.22 fold enrichment (6-mer frequency, TF over GST control)	1.18 fold enrichment (6-mer frequency, TF over GST control)	1.36 fold enrichment (6-mer frequency, TF over GST control)	1.14 fold enrichment (6-mer frequency, TF over GST control)	1.22 fold enrichment (6-mer frequency, TF over GST control)
AACACA	1.32 fold enrichment (6-mer frequency, TF over GST control)	1.32 fold enrichment (6-mer frequency, TF over GST control)	1.33 fold enrichment (6-mer frequency, TF over GST control)	1.32 fold enrichment (6-mer frequency, TF over GST control)	1.39 fold enrichment (6-mer frequency, TF over GST control)	1.38 fold enrichment (6-mer frequency, TF over GST control)	1.27 fold enrichment (6-mer frequency, TF over GST control)	1.35 fold enrichment (6-mer frequency, TF over GST control)	1.26 fold enrichment (6-mer frequency, TF over GST control)
ATTGAT	1.28 fold enrichment (6-mer frequency, TF over GST control)	1.35 fold enrichment (6-mer frequency, TF over GST control)	1.39 fold enrichment (6-mer frequency, TF over GST control)	1.33 fold enrichment (6-mer frequency, TF over GST control)	1.31 fold enrichment (6-mer frequency, TF over GST control)	1.17 fold enrichment (6-mer frequency, TF over GST control)	1.24 fold enrichment (6-mer frequency, TF over GST control)	1.16 fold enrichment (6-mer frequency, TF over GST control)	1.33 fold enrichment (6-mer frequency, TF over GST control)
TCACTC	1.16 fold enrichment (6-mer frequency, TF over GST control)	1.19 fold enrichment (6-mer frequency, TF over GST control)	1.28 fold enrichment (6-mer frequency, TF over GST control)	1.18 fold enrichment (6-mer frequency, TF over GST control)	1.34 fold enrichment (6-mer frequency, TF over GST control)	1.27 fold enrichment (6-mer frequency, TF over GST control)	1.21 fold enrichment (6-mer frequency, TF over GST control)	1.26 fold enrichment (6-mer frequency, TF over GST control)	1.18 fold enrichment (6-mer frequency, TF over GST control)
TTGCTT	1.32 fold enrichment (6-mer frequency, TF over GST control)	1.15 fold enrichment (6-mer frequency, TF over GST control)	1.36 fold enrichment (6-mer frequency, TF over GST control)	1.3 fold enrichment (6-mer frequency, TF over GST control)	1.21 fold enrichment (6-mer frequency, TF over GST control)	1.2 fold enrichment (6-mer frequency, TF over GST control)	1.29 fold enrichment (6-mer frequency, TF over GST control)	1.35 fold enrichment (6-mer frequency, TF over GST control)	1.26 fold enrichment (6-mer frequency, TF over GST control)
TGGTAA	1.28 fold enrichment (6-mer frequency, TF over GST control)	1.33 fold enrichment (6-mer frequency, TF over GST control)	1.32 fold enrichment (6-mer frequency, TF over GST control)	1.28 fold enrichment (6-mer frequency, TF over GST control)	1.28 fold enrichment (6-mer frequency, TF over GST control)	1.37 fold enrichment (6-mer frequency, TF over GST control)	1.28 fold enrichment (6-mer frequency, TF over GST control)	1.4 fold enrichment (6-mer frequency, TF over GST control)	1.32 fold enrichment (6-mer frequency, TF over GST control)

Reference: PMC7862700, “An all-to-all approach to the identification of sequence-specific readers for epigenetic DNA modifications on cytosine”
